Hits are enriched below; roughly 7.4% of the tested compounds scored in any of these assays.
hDAT+cocaine = changed hDAT dopamine uptake under cocaine IC80, either direction, primary screen, cocaine antagonist project, cell-based, LLC-PK1 hDAT, [14C]-dopamine uptake, MLSMR | Sodium-dependent dopamine transporter (Homo sapiens), Q01959 | LLC-PK1 hDAT cells, [14C]-dopamine uptake with cocaine IC80; actives deviate in either direction | B-score at 10 µM | actives 1.3% (n = 110,000) | AID 449768, 2010;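 active = Z score or B-score, a plate-position-corrected score, falls beyond the plate's 99.7% confidence bounds, in either direction; inactive = both scores lie inside the 99.7% bounds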;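 also: scored against the spread of the other compound wells on the same plate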
Target sequence (Q01959 whole entry, looked up): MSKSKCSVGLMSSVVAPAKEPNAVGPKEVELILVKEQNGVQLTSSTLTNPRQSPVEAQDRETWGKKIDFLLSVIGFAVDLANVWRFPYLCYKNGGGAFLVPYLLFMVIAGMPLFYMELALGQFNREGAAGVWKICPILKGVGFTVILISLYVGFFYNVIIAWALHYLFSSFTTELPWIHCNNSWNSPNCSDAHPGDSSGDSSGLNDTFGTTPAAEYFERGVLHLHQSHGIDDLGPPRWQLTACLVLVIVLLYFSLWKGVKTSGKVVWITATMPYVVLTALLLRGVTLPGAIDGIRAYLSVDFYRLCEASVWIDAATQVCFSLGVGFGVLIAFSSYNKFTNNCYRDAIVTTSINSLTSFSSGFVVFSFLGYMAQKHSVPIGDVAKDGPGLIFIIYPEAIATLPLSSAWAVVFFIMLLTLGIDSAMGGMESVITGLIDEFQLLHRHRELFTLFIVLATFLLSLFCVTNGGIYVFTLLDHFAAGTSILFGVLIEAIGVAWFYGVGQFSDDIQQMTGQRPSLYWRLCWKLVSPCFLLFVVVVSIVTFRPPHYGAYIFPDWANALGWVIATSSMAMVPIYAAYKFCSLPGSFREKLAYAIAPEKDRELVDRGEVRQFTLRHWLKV
M1 antag = antagonists of rat M1 muscarinic receptor. CHO-M1 cells, Fluo-4 calcium, ACh EC80 antagonist mode; stronger effect = lower value. B-score at 10 µM. actives 3.4% (n = 64,000). Muscarinic acetylcholine receptor M1 (Rattus norvegicus), P08482;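 active = calcium fluorescence response, raw or row-and-column corrected B-score, differing from the plate sample mean either way at a set confidence level, mostly lower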
D1 mod = D1 CRE-luciferase signal change, two-sided – cell-based, HEK293 D1, dopamine EC30, D1 allosteric modulator project, primary screen; dopamine EC30 potentiation; actives deviate in either direction; actives 5.9% (n = 58,000); D(1A) dopamine receptor (Homo sapiens), P21728; B-score at 10 µM;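 active = luminescence count or its row- and column-corrected plate score outside the 99.7% band of the plate's sample wells, on either side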
FXIa inh mix = FXIa protease inhibitors in compound pools, primary screen, biochemical, 10-compound mixtures; actives 0.19% (n = 62,000); purified FXIa, fluorogenic substrate, pooled mixtures; inhibition, % at 5 µM; Coagulation factor XI (Homo sapiens), P03951; AID 680, 2007;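 also: each value is inhibition by a whole ten-compound pool holding the compound; 0% = enzyme with no mixture and 100% = wells lacking enzyme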
FXIIa mix inh = human factor XIIa inhibitors, primary screen, biochemical, pooled compound mixtures, fluorogenic substrate; Coagulation factor XII (Homo sapiens), P00748; actives 0.2% (n = 62,000); purified FXIIa; inhibition, % at 5 µM; AID 684, 2007;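 also: 0% = enzyme without compound and 100% = no enzyme blank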
M1 ag = M1 muscarinic receptor agonists, primary screen, CHO-M1 cells, Fluo-4 calcium, agonist mode; AID 626, 2007; Fluo-4 calcium fluorescence; stronger effect = higher value; B-score at 10 µM; actives 3% (n = 64,000); Muscarinic acetylcholine receptor M1;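 active = fluorescence rise, raw or as B-score row- and column-corrected plate score, outside the 99.7% band of its plate's samples, either direction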
D1 PAM confirm = D1 receptor positive allosteric modulators, retest, confirmation, cell-based, HEK293 D1, CRE-luciferase, duplicate; shares compounds with D1 mod; dopamine EC30 potentiation; stronger effect = higher value; luminescence at 10 µM; actives 88% (n = 2,200);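 active = luminescence in either of two replicates above the same-plate mean plus 3 SD of the low-dose dopamine control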
D1 no dopamine = D1 receptor agonism without dopamine, confirmation, mechanism study for D1 allosteric modulator project, cell-based, HEK293 D1, CRE-luciferase, secondary assay 1. actives 0.8% (n = 1,900). AID 646, 2007. luminescence at 10 µM. shares compounds with D1 mod. luminescence, no dopamine; stronger effect = higher value; in the data active = luminescence above about 3900
Isoprot counter = isoproterenol response counter-screen activity for D1 modulators. actives 63% (n = 2,200). calls only at 10 µM. HEK293 D1 CRE-luciferase, isoproterenol EC30 counter-screen. shares compounds with D1 mod;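 active = luminescence in either replicate above plate mean of wells with a partly effective reference agonist dose plus 3 SD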;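 also: isoproterenol raises cAMP through native beta-adrenoceptor Gs so signal bypasses D1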
* = called active by the depositor; i = inactive; x = no result given; + = active, no number. Rule as the data show it, unless noted: active = inhibition above about 20% (passing the limit was not always enough); inactive = the rest.

SMILES	hDAT+cocaine	M1 antag	D1 mod	FXIa inh mix	FXIIa mix inh	M1 ag	D1 PAM confirm	D1 no dopamine	Isoprot counter
COc1nc(N2CCOCC2)nc(-n2cccc2)n1	-1.31	0.555	16.7*	-0.9	8.2	-0.328	12956*	1432	+
Nc1n[nH]c(-c2ccccc2)n1	-0.782	x	x	x	x	x	x	x	x
O=C(Nc1ccc2c(c1)OCO2)c1ccc(Br)c(S(=O)(=O)N2CCCC2)c1	0.156	-0.462	-0.152	-1.4	-14.0	0.897	x	x	x
CC(=O)Nc1cnc2ccccc2n1	0.4	0.99	0.0356	x	x	0.0187	x	x	x
Cc1ccc(S(=O)(=O)N(CC(=O)NCCSCc2ccco2)c2cc(C)ccc2C)cc1	-0.233	x	x	x	x	x	x	x	x
NC(=O)c1cc(-c2ccccc2)nc(Oc2ccccc2)n1	1.41	-0.5	8.86*	4.7	1.2	-0.464	10904*	x	+
Cc1ccc(-c2cc(C(F)F)nc(NCC3CCCO3)n2)cc1 (configuration not stated)	1.32	0.617	3.31*	-2.8	1.7	-0.106	14888*	x	+
N#CCCCn1c(-c2ccccc2)noc1=O	-0.976	0.15	6.36*	2.2	0.8	-0.275	4628	1604	i
COc1ccc(NC(=O)C(c2ccccc2)N(C)C(=O)c2cnccn2)cc1 (configuration not stated)	0.777	-0.73	0.155	-1.2	1.4	-0.332	x	x	x
CC(C)Cn1c(SCC#N)nc2ccccc2c1=O	-0.89	x	8.59*	0.5	-1.3	x	15244*	1668	+
N#C/C(=C1/CCCCCN1)c1nc2ccccc2s1	-0.27	0.331	6.17*	4.0	-14.7	-0.00755	8248*	1304	+
O=C(Nc1ccccc1)c1cccnc1N1CCCC1	-0.733	x	x	x	x	x	x	x	x
Cc1ccc(C(=O)N2CCCC(c3nc4c(nnn4Cc4ccccc4)c(=O)[nH]3)C2)cc1 (configuration not stated)	1.86	0.0646	3.44*	9.8	6.0	0.121	9432*	x	+
CCCCSc1nc2c(cc1C#N)CCC2	0.142	-0.103	2.12	6.3	4.5	0.575	x	x	x
CC1(C)Cc2c(C#N)c(N3CCCC3)nc(-c3ccco3)c2CO1	0.579	-0.00465	5.33*	-1.7	0.0	-0.0494	9980*	1576	i
N#Cc1nc(Cc2ccccc2)oc1NCc1ccccc1Cl	x	-1.64	11.7*	2.8	2.8	0.213	11100*	1556	+
C=CCn1c(SCCCC)nc(O)cc1=O	-0.342	-0.0458	3.64*	5.0	0.6	-0.0813	6816	1616	i
COC(=O)c1sccc1NC(=O)c1cc(C)on1	x	0.0551	3.44*	8.5	6.3	0.0655	10948*	1860	+
CCOC(=O)CN=C1CC(C)(C)CC2=C1Sc1ncnc(N(C)C)c1N2	-0.756	-1.36	5.43*	3.4	0.1	8.2*	10372*	1464	+
CCCCOC(=O)c1ccc(NC(=O)C2CCCO2)cc1 (configuration not stated)	2	0.0329	0.147	5.9	1.7	0.0961	x	x	x
O=C(CSc1nnc(NC2CCCCC2)s1)Nc1ccc(N2CCOCC2)cc1	0.579	x	x	x	x	x	x	x	x
CNC(=O)C1CC(=O)N(Cc2ccc(OC)c(OC)c2)C(=Nc2ccc(OC)cc2)S1 (configuration not stated)	0.8	x	x	x	x	x	x	x	x
COc1ccc(NC(=O)c2cc(C3CC3)on2)c(OC)c1	-1.12	-0.0116	-0.384	4.7	5.7	0.00687	x	x	x
COC(=O)c1sccc1NC(=O)c1ccncc1	-0.394	0.405	11.1*	8.6	5.4	-0.884	14580*	1608	+
c1ccc(-c2nnc(SCc3nc4ccccc4[nH]3)n2Cc2ccco2)cc1	2.55	x	x	x	x	x	x	x	x
SMILES	hDAT+cocaine	M1 antag	D1 mod	FXIa inh mix	FXIIa mix inh	M1 ag	D1 PAM confirm	D1 no dopamine	Isoprot counter
CCOC(=O)c1c(-c2cccs2)csc1NC(=O)CN1CCOCC1	-0.703	-1.28	11*	5.7	6.1	0.721	19940*	1788	+
CCOc1cc(C(=O)Nc2ccc3c(c2)OCO3)ccc1OC(F)F	0.985	-0.311	7.62*	-0.7	3.8	-0.647	13356*	1552	+
CSC1=NCCN1C(=O)c1ccc(Br)o1	-0.751	-0.319	5.72*	5.5	2.2	-1.03	11560*	1672	i
CCOc1cc(C(=O)CCC(=O)OCC(=O)N2c3ccccc3NC(=O)C2(C)C)ccc1O	-0.0727	x	x	x	x	x	x	x	x
Cc1ccc(CC(=O)N2CCC(c3nc4c(nnn4Cc4ccccc4)c(=O)[nH]3)CC2)cc1	0.759	0.822	4.86*	8.1	5.4	0.245	7652	1488	i
COc1ccc(Cc2nn3c(-c4ccccc4Br)nnc3s2)cc1	0.978	-0.344	5.38*	5.4	17.3	0.5	8536*	1392	+
Cc1ccccc1Cn1c(-c2cncs2)nc2ccccc21	-0.0858	-0.171	13.7*	-1.0	4.8	-0.174	20248*	x	+
Cc1cc2ccccc2c(=O)n1CC(=O)NCC(=O)N1CCCC1	-0.0049	-1.39	-0.848	0.8	6.8	0.455	x	x	x
Cc1ccc(S(=O)(=O)C(C#N)c2nc3ccccc3nc2N2CCCC2)cc1 (configuration not stated)	-0.228	0.046	0.581	-0.2	4.0	4.99	x	x	x
CCOC(=O)c1c(C)n(C)c2ccc(O)c(CN(CC)CC)c12	-0.755	x	x	x	x	x	x	x	x
N#Cc1c(-c2ccccc2)cc(-c2ccco2)c(C#N)c1N	x	-0.00387	2.87*	-4.0	5.9	-1.65	6724*	x	i
COc1ccc(-c2nn3c(-c4ccccc4)nnc3s2)cc1	0.31	-0.713	5.45*	3.1	4.2	0.269	11796*	1844	+
CC(NC(=O)CCOc1ccccc1)c1ccccc1 (configuration not stated)	-0.107	x	x	x	x	x	x	x	x
Cc1ccc(-n2c(=O)cc(N3CCc4ccccc4C3)[nH]c2=O)cc1	-0.632	0.43	-1.64	x	x	-0.553	x	x	x

Compound activity from PubChem BioAssay.
